Drawing on PubChem BioAssay (NCI), this text covers growth inhibition for 18 compounds.

The panel holds about 79,000 compounds, 15% with a hit somewhere; the sample as a whole holds those more often. Calls of active or inactive are those of the source. No stated cut-off is given here; in the data, active means growth inhibition above about 70%; inactive means the rest.

The nature of this assay: NCI Yeast Anticancer Drug Screen. Data for the rad50 strain (AID 155).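 Further: 0% = growth of vehicle-only cultures of the same strain.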 Conditions: S. cerevisiae rad50 strain growth inhibition; at 50.0 µM; stronger effect = higher value. The procedure, abridged:
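Readout: growth inhibition relative to vehicle-treated cultures. Compound exposure was carried out in a genetically defined yeast strain deficient in DNA damage repair.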
In the case of `CCCCCCCCCC1OCC(C)O1` (stereo not drawn), the growth inhibition was 53% (inactive).
As for `O=[N+]([O-])c1ccc2c(c1)/C(=C/c1ccc(O)cc1)c1ccccc1-2`, the figure is 88.3% (active); as for `COc1cc2c(cc1OC(C)=O)C(=O)C(Br)(Br)CCC2`, 62.5% (inactive).
As for `COC(=O)c1cc2c(oc1=O)-c1ccccc1N(C=O)C2`, the figure is 0.3% (inactive); as for `CC(=O)Nc1ccc(S(=O)(=O)/N=C2\C=CC(=O)c3ccccc32)cc1`, 63.9% (inactive).
The same measure for `C/C(=N/NC(=S)N(C)C)c1ccccc1O`: -28.2% (inactive); for `CC(CN(C)C)C(=O)/C=C/c1c(Cl)cccc1Cl` (stereo not drawn): 86.7% (active); for `N#CC(O)C(Br)(Br)Br` (stereo not drawn): 82.7% (active).
With `C=Cc1cc(N=Nc2ccc([N+](=O)[O-])cc2)ccc1N(C)C`, the growth inhibition was 48% (inactive).
`Cc1cccnc1NC(=S)Nc1ccccc1Cl`: the growth inhibition was 89.5% (active).
Regarding `O=C1C=CC(=O)c2c(O)c(N3CCC[C@@H]3CO)c(Cl)c(O)c21`, the growth inhibition was 30.1% (inactive).
`Cc1cc(C(=O)O)c(C)c2c1sc1ccccc12`: the growth inhibition is 76.8% (active).
The same measure for `COc1cccc2c1OC(c1ccc(Cl)cc1)C([N+](=O)[O-])=C2` (stereo not drawn): 85.7% (active); for `CC1=C(C(=O)Nc2cccc(Cl)c2)C(c2ccccc2F)C(C(=O)Nc2cccc(Cl)c2)=C(C)N1`: 71.3% (active); for `Cc1ccc(C2C(O)=C(c3ccccc3)Sc3ccc(C)cc32)cc1` (stereo not drawn): 35.6% (inactive).
As for `CC(=O)Oc1ccc(C)c(C(C)C(Cl)(Cl)Cl)c1` (stereo not drawn), the figure is 65% (inactive); as for `CCCC(=O)Oc1ccc(-c2ccc(Br)cc2)cc1`, 92.8% (active); as for `CCCCC#CCOC(=O)c1cc([N+](=O)[O-])cc([N+](=O)[O-])c1`, 99.2% (active).
